Reference: PubChem BioAssay (NCI)
This is part of a sample that, as a whole, favours compounds with a hit. Of some 79,000 tested, about 15% had one in any assay. Values without a mark were called inactive. Active and inactive are the calls of the source. Rule as the data show it: active = growth inhibition above about 70%; inactive = the rest.

Key:
[1] = NCI Yeast Anticancer Drug Screen. Data for the rad50 strain (AID 155);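 also: 0% = growth of vehicle-only cultures of the same strain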; details: S. cerevisiae rad50 strain growth inhibition; at 50.0 µM; stronger effect = higher value
In short: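 Relative growth inhibition (compound vs vehicle) was measured in yeast with a defined repair-gene alteration.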

[2] = NCI Yeast Anticancer Drug Screen. Data for the mec2-1 strain (AID 157); details: S. cerevisiae mec2-1 strain, at 50.0 µM, stronger effect = higher value
In short: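 Compounds were applied to mec2-1 yeast cells. Their growth was then compared with that of vehicle-treated cultures to give growth inhibition.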

[3] = NCI Yeast Anticancer Drug Screen. Data for the cln2 rad14 strain (AID 165);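 also: 0% = growth equal to vehicle treated cultures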; details: S. cerevisiae cln2 rad14 strain, at 50.0 µM, stronger effect = higher value
In short: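 Strain: cln2 rad14 yeast, altered in cell cycle control and DNA damage repair. Read-out: growth inhibition vs vehicle.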

[4] = NCI Yeast Anticancer Drug Screen. Data for the bub3 strain (AID 167); details: S. cerevisiae bub3 mutant strain, at 50.0 µM, stronger effect = higher value
In short: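 Screening used yeast with an engineered genetic alteration affecting cell cycle control. Compound-exposed cultures were compared with vehicle cultures, and reduced growth was taken as inhibition.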

[5] = NCI Yeast Anticancer Drug Screen. Data for the mlh1 rad18 strain (AID 175); details: S. cerevisiae mlh1 rad18 strain growth inhibition; at 50.0 µM; stronger effect = higher value
In short: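 A repair-deficient yeast strain is exposed to test compound, and growth is scored relative to vehicle-treated controls.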

[6] = NCI Yeast Anticancer Drug Screen. Data for the sgs1 mgt1 strain (AID 161);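 also: 0% = growth of cultures given vehicle only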; details: S. cerevisiae sgs1 mgt1 strain, at 50.0 µM, stronger effect = higher value
In short: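 Compounds are added to genetically altered yeast, and growth is compared with cultures given vehicle alone to give percent inhibition.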

Structure (SMILES) | growth inhibition [1] | growth inhibition [2] | growth inhibition [3] | growth inhibition [4] | growth inhibition [5] | growth inhibition [6]
COc1ccc(C(=O)N2CCN(C)CC2)cc1OC | 19.1% | -3.95% | 13.4% | -1.75% | 4.2% | –
O=C(O)COc1c(F)cc(F)cc1Cl | 18.1% | 1.9% | -1.05% | 12% | 7.35% | –
C[N+]1=C2[B-](C(C)(C)C)=[N+](C(C)(C)C)[B-]2(C(C)(C)C)[N+](C)=C2[B-](C(C)(C)C)=[N+](C(C)(C)C)[B-]21C(C)(C)C (stereo not given) | 2.65% | 0% | -8.35% | -4.1% | -9.85% | –
CCCCC/C(C)=C(\C#N)C(=O)OC | -5.4% | -29.1% | -15.3% | -34% | -27.4% | –
Cn1c(=O)c2c(nc(Br)n2CC(=O)CF)n(C)c1=O | 13.2% | 10.8% | -24.4% | 8% | 20.4% | –
NC(Cc1ccccc1F)C(=O)O (stereo not given) | 5.95% | -18.6% | 13.6% | 4.9% | 11.2% | –
COCCNC(c1ccccc1)C(O)c1ccccc1 (stereo not given) | 6.4% | -15.6% | -33% | 7.5% | -7.85% | –
CCOC(=O)c1noc(Oc2ccc(Cl)cc2Cl)n1 | -13.9% | 0.15% | -4.35% | -9.3% | 15.1% | –
CCOC(=O)c1sc(N)nc1C | -17.8% | -12.2% | -21.9% | -11.5% | 0.35% | –
Cc1ccc(C)c(NC(=S)Nc2ccccc2)c1 | 0.8% | -9% | -24.6% | 54% | 1.7% | –
N#C/C1=C(\C#N)CCC2(C#N)C3C=CC(O3)C2(C#N)CC1 (stereo not given) | 14.9% | 12.6% | 13.3% | 8.45% | 23.1% | –
C/C(CC(c1ccccc1)c1ccccc1)=N\Nc1ccc([N+](=O)[O-])cc1[N+](=O)[O-] | 13.4% | 3.95% | 19.2% | 7.4% | 8.55% | –
CC/C=C/C(C)c1cc(C(=O)O)ccc1OC (stereo not given) | 10.9% | 4.3% | 6.55% | -13.2% | 18% | –
CCOC(=O)/C(C#N)=C/Nc1ccncc1 | 2.95% | -12.4% | 11.6% | 4.25% | 16% | –
COc1ccc(/C=N/SC(c2ccccc2)(c2ccccc2)c2ccccc2)cc1 | 28.6% | 6% | 13.4% | 0.2% | -4.4% | –
CC(C)C(Br)CCC1=CCC(Br)(Br)C1 (stereo not given) | 79.1% (active) | 82.2% (active) | 86.2% (active) | 84.7% (active) | 90.3% (active) | –
COc1cc2c(cc1OC)-c1cc3cc(OC)c(OC)cc3c(C)[n+]1CC2 (tested in a mixture with another compound) | 6.25% | 0% | 19.4% | 11.4% | -66.8% | –
O=c1c(-c2ccccc2)c2oc(c1-c1ccccc1)CS(=O)(=O)CCC2 | 21.9% | 20.2% | 12.3% | 8.15% | -2.35% | –
CCOC(=O)c1[nH]c2ccc(O)c3c2c1CCC3=O | 30.6% | -4.15% | 13.1% | 6.4% | 16.5% | –
BrCC1OCC2(CO1)COC(CBr)OC2 (stereo not given) | -11.2% | 11.3% | -16% | -6% | -13.2% | –
NNC(=O)COc1ccc(Br)cc1Br | 33.2% | 4.25% | 26.4% | 3.8% | -1.25% | –
C(/C=C/c1ccccc1)=C1SCCCS1 | 0.55% | -7.6% | -18.9% | -2.15% | -4.6% | –
CN(O)C(=O)c1ccccc1 | 5.45% | -8.4% | 11.9% | 15.1% | 16.9% | –
O=C1OC(=O)C2C1C1c3ccccc3C2(Br)c2ccccc21 (stereo not given) | -3.15% | 13.7% | -6.05% | 3.55% | 7.65% | –

Structure (SMILES) | growth inhibition [1] | growth inhibition [2] | growth inhibition [3] | growth inhibition [4] | growth inhibition [5] | growth inhibition [6]
CCOC1OC(C(O)CO)C(O)C(O)C1O (stereo not given) | 4.6% | -8.7% | -56.4% | -7.9% | -0.6% | –
O=S(=O)(c1ccccc1)N1CCCCN(S(=O)(=O)c2ccccc2)COC1 | 5.25% | -7.45% | -9.85% | -7.45% | -5.35% | –
CC(=O)Oc1cc2c3ccccc3ccc2c2ccccc12 | 13% | -9.5% | -2.9% | 8.85% | 0.05% | –
COc1ccc(N(Cc2ccc(C)o2)C(=S)Nc2ccccc2)cc1 | -3.6% | -5.4% | 8.9% | 36% | 7.05% | –
O=C(O)c1c[nH]c2cc(O)ccc2c1=O | -0.5% | 3.3% | -6.5% | 15.3% | -2.7% | –
NCCNCc1ccccc1 | 5.5% | -1.5% | 5.65% | -1.8% | 0.15% | –
C[C@H]1C[C@H]2[C@@H]3CC[C@@]4(OCC4=O)[C@@]3(C)C[C@H](O)[C@]2(F)[C@@]2(C)C=CC(=O)C=C12 | -16.6% | -24.4% | -34.9% | 17.4% | 0.35% | –
Cn1c(=O)oc2cc([N+](=O)[O-])c(Cl)cc21 | -2.9% | 4.25% | -1.35% | -6.6% | 6.75% | –
CCOC(=O)c1cnc2c(cnn2C(C)C)c1NN | -15.6% | -9.05% | -23.9% | 53.4% | -15.4% | –
Cc1ccc(NC(=O)C(=O)Cc2cc[n+]([O-])cc2)cc1 | -1.9% | – | 7.6% | 3.55% | 4.05% | 11.9%
CC1OC(C)(Cc2ccccc2)OC1C (stereo not given) | 3.95% | – | -59% | -7.1% | -8.95% | -9.2%
Cc1cc2c(=O)c3ccccc3oc2c(C(=O)O)c1C | -6.75% | – | 12% | -1.9% | -4.15% | -50.6%
O=S(=O)(Nc1nc2ccccc2nc1N1CCCCCC1)c1ccccc1 | -7.25% | – | 4.7% | 7.65% | -23.8% | 20.5%
COC(=O)[C@]12CCC(C)(C)C[C@H]1C1=CC[C@@H]3[C@@]4(C)CC[C@H](OC5OC(CO)C(O)C(O)C5OC5OC(CO)C(O)C(O)C5O)C(C)(C)[C@@H]4CC[C@@]3(C)[C@]1(C)CC2 (stereo not given in full) | 89% (active) | – | 90% (active) | 90.9% (active) | 89.5% (active) | 91.4% (active)
Cc1ccc(-c2nnc(NC(=O)Nc3ccc(Cl)cc3)o2)cc1 | 3.15% | – | -60.6% | -13.5% | 21.8% | 4.3%
COC(=O)C(NC(=O)C(=O)NC(C(=O)OC)C(C)(C)S)C(C)(C)S (stereo not given) | 3.85% | – | -12.7% | -5% | 4.25% | -2.3%
Cc1ccc(NC(=O)C2C(=O)N(c3ccc(C)cc3)C(=O)/C2=N\NC(N)=S)cc1 (stereo not given) | -29.7% | – | -10.4% | -10% | -26.8% | -38%
C=C(CCCC(C)OC(C)OCC)[Si](C)(C)C (stereo not given) | -26.2% | – | -7.15% | -23.6% | -37.9% | -20.6%
Cc1ccccc1NC(=O)C(=O)C(C#N)c1ccc(Cl)cc1Cl (stereo not given) | -19.3% | – | -19.6% | 7.3% | 19.9% | 24.8%
C[C@@]1(NC(=O)Cc2ccccc2)C(=O)N2CCS[C@@]21c1ccccc1 | 0.4% | – | -3.2% | 12.8% | 1.95% | -20.6%
CC(=O)N(C(C)=O)n1c(-c2ccccc2)n[nH]c1=O | -7.55% | – | 13.1% | -10.1% | 2.45% | -14.3%
CC1=C(C(=O)Nc2ccccc2C)C(c2ccccc2)C(C(=O)Nc2ccccc2C)=C(C)N1 | 10.7% | – | 6.3% | 16.3% | 7.1% | 9.25%
CC1CC=C2C=C(Cl)C=CC2(C)C1C (stereo not given) | 1.8% | – | -9.2% | 9% | -1.85% | -2.85%
